Results as given in PubChem BioAssay AID1347131 (National Center for Advancing Translational Sciences (NCATS), 2019).
Hit rate of the full screen: of about 410,000 compounds, about 2,000 (0.49%) were called active. Another 8% or so got no clear call; they are omitted. The list comes from a sample in which actives are over-represented; it also holds similar structures and randomly drawn compounds. Unmarked numbers belong to inactive results. Calls follow the shape of the full dose curve; tested in HEK293 reporter line.

test: qHTS Assay for Foot and Mouth Disease Virus Antivirals: Primary Screen against the MLPCN compound library; details: FMDV antiviral cell-based qHTS; series mostly up to 57.9 µM; activity, negative = inhibition: at the top concentration; also: nearly all actives have a fitted effect of over 55% in size
Potency is read from the fitted curve at half-maximal effect.

Structure (SMILES)	activity, negative = inhibition [%]	Potency
CCc1ccc(C(=O)C[n+]2cccc3cc(OC)ccc32)cc1		8.91 µM (active)
COc1ccc(-c2noc(C3CC(=O)N(c4cc(C)cc(C)c4)C3)n2)cc1 (stereo not given)	-32.6	
O=S(=O)(N/N=C\c1ccc2c(c1)OCO2)c1ccc(Cl)cc1	102	
CCCNNC(=O)C(O)(c1ccccc1)c1ccccc1	-31.8	
COc1cc(/C=N/NC(N)=S)cc(Br)c1OCc1ccccc1F	-30.1	
Cc1ccc(N/C=C/C(=O)c2ccccc2)cc1C		7.94 µM (active)
Cc1cccc(NC(=O)c2ccc3c(=O)n4c(nc3c2)CCCCC4)n1		12.6 µM (active)
COc1ccccc1N/C=C/c1onc(C)c1[N+](=O)[O-]		12.6 µM (active)
CCn1c(N2CCC(C)CC2)nc2c1c(=O)n(C)c(=O)n2C	-41.6	
O=C(CNc1ccc(F)cc1F)NC(=O)NCc1ccco1	-30.5	
[N-]=[N+]=CC(=O)C(Cc1ccccc1)N1C(=O)c2ccccc2C1=O (stereo not given)	-32.3	
CO/N=C\c1cc(C(=O)c2ccc(Cl)cc2Cl)cn1C	-30.8	
CCc1ccc2oc(-c3cc(N=Cc4cccc(OC)c4O)ccc3O)nc2c1		20 µM (active)
COc1cc(C(=O)Nc2ccccc2C(=O)Nc2ccccn2)cc(OC)c1OC	-30.3	
Cc1ccc(-c2nc3cc(NC(=O)C(C)C)ccc3o2)cc1C		22.4 µM (active)
CCOc1ccc(C=NNC(=O)c2cccc3ccccc23)cc1OCC	-38.1	
O=C1c2cccnc2Oc2ccc(Cl)cc2N1Cc1ccc(F)cc1	-37.2	
CC(C)CC(=O)Nc1ccccc1N1CCN(c2ccccc2)CC1	-32	
COc1ccc(CNC(=O)Cn2c(=O)nc(-c3ccccc3)c3ccccc32)cc1OC		20 µM (active)
Cn1c(=O)cc(SCC(=O)N2CCN(c3ccccc3)CC2)c2ccccc21	-29	
O=C1Nc2ccc([N+](=O)[O-])cc2OC1CCN1CCN(c2ccccc2)CC1 (stereo not given)	-30	
CCCCCC(=O)N1CC2(CC(c3cccc(NC(=O)COc4ccc(Cl)cc4)c3)=NO2)C[C@@H]1C(N)=O (stereo not given in full)		14.1 µM (active)

Structure (SMILES)	activity, negative = inhibition [%]	Potency
COc1ccc2nc(NC(=O)c3ccco3)sc2c1		15.8 µM (active)
CC(C)c1cc(Br)c(NC(=O)Nc2cccnc2)c(Br)c1	-33.2	
Nc1nc(COC(=O)CCC(=O)c2ccc(Cl)cc2)nc(Nc2ccccc2)n1	-36.9	
CC1(Cc2cc(Cl)ccc2C(F)(F)F)C(=O)Nc2c(Cl)cccc21 (stereo not given)	-32.7	
CCN1C(=O)[C@H]2[C@@H](c3ccc(-c4ccc(Cl)c(Cl)c4)c(OC)c3)N[C@@](C)(C(=O)OC)[C@H]2C1=O	-42.9	
CC1=[N+](C)c2ccc3ccccc3c2C1(C)C	-33.1	
O=C(CSC1=NCCS1)N1CCN(c2ccccc2)CC1	-31.3	
COc1ccc(NC(=O)c2sc3nc(-c4cc5cccc(OC)c5oc4=O)[nH]c(=O)c3c2C)cc1	-12.9	
O=C(NCc1ccc(F)cc1)c1cc(Sc2ccc(F)cc2F)nc2ccccc12	-34	
COc1cc(SC)ccc1C(=O)Nc1nc2ccccc2[nH]1	-100	
FC(F)(F)c1cc(-c2cccs2)nc(-n2cc(Br)cn2)n1	-39.4	
COc1ccc(C(=O)Nc2ccc(C)cn2)c(OC)c1	-97.6	
COc1ccccc1C(=O)Nc1ccc(C(=O)c2ccccc2)cc1	-36.3	
Cc1ccccc1CN1CCc2nc(N3CCN(c4ccccn4)CC3)ncc2C1		15.8 µM (active)
O=C(COc1ccc(F)cc1)Nc1ccc2nc(SCC(=O)N3CCOCC3)sc2c1		25.1 µM (active)
Cc1ccccc1-c1nc(CN2CCC(C(=O)NC3CCN(Cc4ccccc4)CC3)CC2)c(C)o1	-29.5	
CCC(=O)N(Cc1ccc2c(c1)OCO2)Cc1cc2cc(OC)ccc2[nH]c1=O	-31.5	
COCC(C)n1c(C)cc(C(=O)COC(=O)c2cc(=O)[nH]c3ccccc23)c1C (stereo not given)	-25.1	
COc1ccc2c(Cl)c(C(=O)OCC(=O)c3ccc4c(c3)NC(=O)CO4)sc2c1Cl	-31	
CC(C)C(=O)N1CCC(CN=Cc2c(O)n(C3CCCCC3)c(=O)n(C3CCCCC3)c2=O)CC1		25.1 µM (active)
CCCn1c(NC(=O)CCNC(=O)c2ccccc2Cl)nc2ccccc21	-36	
CC[C@H]1c2[nH]c3ccc(C(C)C)cc3c2[C@@H]2CCN3C(=O)CCC[C@H]1[C@H]23	-33.7	

Structure (SMILES)	activity, negative = inhibition [%]	Potency
CN1CCN(NC(=O)Nc2cc(Cl)cc(Cl)c2)CC1	-36.1	
Cc1ccc(/C=C/c2nc3ccccc3c(=O)n2CCc2ccccc2)cc1	-32.9	
Cn1c2ccccc2c(=O)c2ccc(C#CC3(O)CCCCC3)cc21		17.8 µM (active)
C=CC(COCc1ccccc1)N([C@@H](Cc1ccccc1)C(=O)OC)S(=O)(=O)c1ccccc1Br (stereo not given in full)	-30.4	
NS(=O)(=O)c1ccc(Nc2nc(-c3ccc(O)cc3O)cs2)cc1	-33	
COc1ccc(C(=O)Nc2ccc(C)c(S(=O)(=O)N3CCOCC3)c2)cc1S(=O)(=O)N1CCCC1	-31.5	
CCOC1=C2CN(S(=O)(=O)c3ccc(C)cc3)[C@H](c3ccccc3)C[C@@H]2N(S(=O)(=O)c2ccc(C)cc2)[C@H](c2cccc(C)c2)C1	-33.1	
Cc1ccccc1OCc1nnc(SCC(=O)Nc2c(C)n(C)n(-c3ccccc3)c2=O)n1-c1ccccc1	-43.3	
COc1ccc(/C=C2\CN(Cc3ccccc3)C/C(=C\c3ccc(OC)cc3)C2=O)cc1	-34.8	
CCOc1cccc(C(=O)Nc2nnc(-c3ccco3)s2)c1		11.2 µM (active)
Cc1ccc(Nc2c(C(C)C)c(C)c(C#N)c3nc4ccccc4n23)cc1	-30.2	
Cc1cc(NC(=O)c2ccc(S(=O)(=O)N3CCc4ccccc43)cc2)no1	-32.7	
O=C(NNC(=O)c1ccc2c(=O)n3c(nc2c1)CCC3)c1cccc(Cl)c1	-31.4	
CCOC(=O)C1(CCOc2ccccc2)CCN(Cc2ccc(OC)c(O)c2)CC1	-30.3	
COc1ccccc1N1CCN(c2nc(CNC(=O)c3sc(C)nc3C)nc3ccccc23)CC1	-13.5	
O=C(C1=C[C@H](c2ccc3c(c2)OCO3)C[C@H](OCc2ccc(CO)cc2)O1)N1CCN(Cc2ccc3c(c2)OCO3)CC1	-38	
CCOc1ccccc1CNC(=O)CSc1n[nH]c(-c2ccccc2)n1	-36.7	
CCc1ccc(S(=O)(=O)N/N=C\c2ccc3c(c2)OCO3)cc1	108	
Cc1ccc(NC(=O)c2cc(-c3cccs3)nc3ccccc23)c(C)c1	-38.9	
C/C(=N\NC(=O)c1cc(-c2cccs2)nc2ccccc12)c1ccccn1	-31.1	
COc1ccc(CN(C(=O)c2oc3cc(C)ccc3c2C)C2CCS(=O)(=O)C2)cc1OC (stereo not given)	-30.8	
